Measurements as given in PubChem BioAssay (Tox21).
Records with an inconclusive call do not appear. The source made the active and inactive calls. Unless noted, calls follow the shape of the full dose curve.

Experiments:
[1] = target: Acetylcholinesterase (Homo sapiens) (UniProt P22303); test: Acetylcholinesterase (AChE) small molecule antagonists: colormetric cell-based qHTS assay (AID 1347395); also: nearly all actives have a fitted effect of over 30% in size
Outline: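 Endogenous AChE of human neuroblastoma SH-SY5Y cells was measured with an Ellman-type DTNB/acetylthiocholine mix. Compound pretreatment lasted 30 min at 37 C; substrate reaction ran 90 min at 37 C.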

[2] = target: Acetylcholinesterase (Homo sapiens) (UniProt P22303); test: Acetylcholinesterase (AChE) small molecule antagonists: enzyme-based qHTS assay (AID 1347397); conditions: Potency: AChE enzyme activity inhibition; also: nearly all actives have a fitted effect of over 55% in size
Outline: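 Human recombinant acetylcholinesterase; substrate acetylthiocholine; thiocholine quantified with DTNB (colorimetric). Compound preincubation 30 min RT; reaction 10 min RT.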

[3] = target: Acetylcholinesterase (Homo sapiens) (UniProt P22303); test: Acetylcholinesterase (AChE) small molecule antagonists: fluorescence cell-based qHTS assay (AID 1347398); conditions: Potency: AChE activity; also: nearly all actives have a fitted effect of over 50% in size
Outline: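 Thiocholine generated from acetylthiocholine by SH-SY5Y cell AChE is detected with Thiolite Green (Ex/Em 490/520 nm) after 40 min at room temperature, following 30 min compound pretreatment at 37 C.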

[4] = target: Acetylcholinesterase (Homo sapiens) (UniProt P22303); test: Acetylcholinesterase (AChE) small molecule antagonists: enzyme-based qHTS assay with human liver microsomes (AID 1347399); conditions: Potency: qHTS inhibition; also: nearly all actives have a fitted effect of over 60% in size
Outline: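 Recombinant human AChE (50 mU/mL in the enzyme mix) and human liver microsomes (0.25 mg/mL final) were preincubated with compound and NADPH (0.25 mg/mL final) for 30 min at 37 C. Acetylthiocholine/DTNB was then added; thiocholine was read colorimetrically after 10 min at room temperature.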

[5] = target: Cytochrome P450 2D6 (Homo sapiens) (UniProt P10635); test: Cytochrome P450 Family 2 Subfamily D Member 6 (CYP2D6) small molecule antagonists: luciferase reporter qHTS assay (AID 1671196; active = well fitted curve in the direction sought with a large enough effect in the repeat runs; an effect the other way counts as inactive or inconclusive; also: series mostly up to about 120 µM; nearly all actives have a fitted effect of over 50% in size)
Cytochrome P450 2D6 (Homo sapiens), sequence (P10635 whole entry, looked up): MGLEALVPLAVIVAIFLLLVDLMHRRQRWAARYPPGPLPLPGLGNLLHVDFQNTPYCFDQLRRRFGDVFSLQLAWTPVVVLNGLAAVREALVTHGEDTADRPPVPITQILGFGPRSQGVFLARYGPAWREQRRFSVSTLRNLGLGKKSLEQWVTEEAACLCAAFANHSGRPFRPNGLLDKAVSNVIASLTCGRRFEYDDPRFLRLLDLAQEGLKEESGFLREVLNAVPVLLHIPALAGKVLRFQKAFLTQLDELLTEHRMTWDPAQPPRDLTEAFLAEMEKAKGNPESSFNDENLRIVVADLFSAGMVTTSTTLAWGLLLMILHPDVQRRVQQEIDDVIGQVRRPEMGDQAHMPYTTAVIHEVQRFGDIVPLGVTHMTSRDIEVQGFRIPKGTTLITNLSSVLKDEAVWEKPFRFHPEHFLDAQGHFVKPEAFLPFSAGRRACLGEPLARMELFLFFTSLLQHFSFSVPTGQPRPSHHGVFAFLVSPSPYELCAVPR
Outline: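 Inhibition of CYP2D6 was gauged by loss of luminescence, since light produced tracks the luciferin generated from a proluciferin substrate. A 10 min room-temperature preincubation preceded 1 h NADPH-supported turnover.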

[6] = target: Cytochrome P450 2C19 (Homo sapiens) (UniProt P33261); test: Cytochrome P450 Family 2 Subfamily C Member 19 (CYP2C19) small molecule antagonists: luciferase reporter qHTS assay (AID 1671197; active = well fitted curve in the direction sought with a large enough effect in the repeat runs; an effect the other way counts as inactive or inconclusive; also: nearly all actives have a fitted effect of over 65% in size; also: potency is read from the fitted curve at half-maximal effect; as to activity change, negative = inhibition: series mostly up to about 120 µM)
Cytochrome P450 2C19 (Homo sapiens), sequence (P33261 whole entry, looked up): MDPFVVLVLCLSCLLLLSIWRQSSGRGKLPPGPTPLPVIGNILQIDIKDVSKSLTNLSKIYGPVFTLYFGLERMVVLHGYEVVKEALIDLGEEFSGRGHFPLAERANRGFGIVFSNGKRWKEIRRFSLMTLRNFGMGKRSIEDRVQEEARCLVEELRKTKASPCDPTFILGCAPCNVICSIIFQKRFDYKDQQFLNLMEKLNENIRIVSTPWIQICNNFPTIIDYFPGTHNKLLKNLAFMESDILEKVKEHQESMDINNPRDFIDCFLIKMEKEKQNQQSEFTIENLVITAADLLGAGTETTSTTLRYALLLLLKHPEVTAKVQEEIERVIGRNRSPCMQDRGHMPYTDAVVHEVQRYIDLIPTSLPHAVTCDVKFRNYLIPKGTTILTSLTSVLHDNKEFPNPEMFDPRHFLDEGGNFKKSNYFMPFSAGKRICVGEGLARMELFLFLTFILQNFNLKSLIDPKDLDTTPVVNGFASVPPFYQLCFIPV
Outline: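 Enzyme-substrate mix with proluciferin substrate (P450-Glo CYP2C19 system) preincubated with compounds 10 min at room temperature; NADPH regeneration solution added, 37C for 1 h; detection reagent stops reaction, luminescence read after 20 min. Ketoconazole positive control.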

[7] = target: Voltage-gated inwardly rectifying potassium channel KCNH2 (Homo sapiens) (UniProt Q12809); test: Human Ether-a-go-go-Related Gene (hERG) channel small molecule antagonists: fluorescence cell-based qHTS assay (AID 1671200; active = well fitted curve in the direction sought with a large enough effect in the repeat runs; an effect the other way counts as inactive or inconclusive;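 also: hERG-expressing U2OS cells given a thallium stimulus after FluxOR II dye loading; series mostly up to about 77 µM; nearly all actives have a fitted effect of over 50% in size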)
Voltage-gated inwardly rectifying potassium channel KCNH2 (Homo sapiens), sequence (Q12809 whole entry, looked up): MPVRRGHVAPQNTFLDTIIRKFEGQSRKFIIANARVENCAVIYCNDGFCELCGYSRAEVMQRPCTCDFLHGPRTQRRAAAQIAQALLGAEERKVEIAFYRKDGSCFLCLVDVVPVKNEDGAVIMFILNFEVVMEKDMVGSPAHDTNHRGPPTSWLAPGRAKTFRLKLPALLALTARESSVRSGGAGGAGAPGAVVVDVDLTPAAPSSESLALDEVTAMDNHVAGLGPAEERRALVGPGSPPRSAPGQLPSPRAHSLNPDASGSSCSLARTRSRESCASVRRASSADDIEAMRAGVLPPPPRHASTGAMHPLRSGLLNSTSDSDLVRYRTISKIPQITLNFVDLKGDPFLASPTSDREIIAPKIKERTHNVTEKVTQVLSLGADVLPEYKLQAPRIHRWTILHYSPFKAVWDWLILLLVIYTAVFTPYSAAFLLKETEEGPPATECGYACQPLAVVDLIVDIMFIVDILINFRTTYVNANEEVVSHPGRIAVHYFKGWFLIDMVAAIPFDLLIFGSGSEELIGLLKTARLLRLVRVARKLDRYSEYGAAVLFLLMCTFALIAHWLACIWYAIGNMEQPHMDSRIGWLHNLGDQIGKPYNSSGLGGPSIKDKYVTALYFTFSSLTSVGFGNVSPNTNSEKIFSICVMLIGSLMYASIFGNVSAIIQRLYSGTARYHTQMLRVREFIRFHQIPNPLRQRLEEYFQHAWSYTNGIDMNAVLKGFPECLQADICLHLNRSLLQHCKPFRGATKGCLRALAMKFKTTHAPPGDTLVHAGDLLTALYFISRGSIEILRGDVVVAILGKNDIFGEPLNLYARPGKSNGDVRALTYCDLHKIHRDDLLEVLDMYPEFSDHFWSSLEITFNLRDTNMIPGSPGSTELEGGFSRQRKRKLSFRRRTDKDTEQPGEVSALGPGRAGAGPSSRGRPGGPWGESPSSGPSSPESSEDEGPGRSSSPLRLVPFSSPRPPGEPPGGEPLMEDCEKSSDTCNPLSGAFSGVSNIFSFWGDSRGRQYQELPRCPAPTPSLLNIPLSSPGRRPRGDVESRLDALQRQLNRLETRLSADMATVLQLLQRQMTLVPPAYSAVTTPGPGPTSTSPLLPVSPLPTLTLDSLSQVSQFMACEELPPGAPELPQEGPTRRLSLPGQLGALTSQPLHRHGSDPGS
Outline: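 Quantitative HTS in hERG-U2OS cells: thallium entry through the channel reports activity, read as continuous 480/540 nm fluorescence over 2 min after stimulus addition.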

[8] = target: Cytochrome P450 3A4 (Homo sapiens) (UniProt P08684); test: Cytochrome P450 Family 3 Subfamily A Member 4 (CYP3A4) small molecule antagonists: luciferase reporter qHTS assay (AID 1671201; active = well fitted curve in the direction sought with a large enough effect in the repeat runs; an effect the other way counts as inactive or inconclusive; also: nearly all actives have a fitted effect of over 50% in size; also: potency is read from the fitted curve at half-maximal effect; as to activity change, negative = inhibition: series mostly up to about 120 µM)
Cytochrome P450 3A4 (Homo sapiens), sequence (P08684 whole entry, looked up): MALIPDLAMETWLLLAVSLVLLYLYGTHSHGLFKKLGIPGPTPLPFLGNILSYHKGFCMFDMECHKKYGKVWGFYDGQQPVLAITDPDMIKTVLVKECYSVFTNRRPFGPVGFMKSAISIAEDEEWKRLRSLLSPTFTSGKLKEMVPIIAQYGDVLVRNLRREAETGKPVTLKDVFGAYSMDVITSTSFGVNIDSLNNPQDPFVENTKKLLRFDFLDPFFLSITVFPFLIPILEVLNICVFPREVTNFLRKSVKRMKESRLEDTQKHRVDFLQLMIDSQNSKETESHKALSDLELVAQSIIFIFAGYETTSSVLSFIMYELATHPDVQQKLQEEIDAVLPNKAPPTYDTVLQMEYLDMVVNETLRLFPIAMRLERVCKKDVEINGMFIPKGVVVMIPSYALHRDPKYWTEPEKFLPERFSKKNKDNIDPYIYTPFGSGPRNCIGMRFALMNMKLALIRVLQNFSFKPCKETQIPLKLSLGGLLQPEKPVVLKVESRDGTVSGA
Outline: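 Inhibition of CYP3A4 is measured as loss of light: the enzyme converts a proluciferin substrate to luciferin, detected luminescently. Reaction ran 1 h at room temperature with NADPH regeneration after a 10 min compound preincubation.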

[9] = target: Cytochrome P450 2C9 (Homo sapiens) (UniProt P11712); test: Cytochrome P450 Family 2 Subfamily C Member 9 (CYP2C9) small molecule antagonists: luciferase reporter qHTS assay (AID 1671198; active = well fitted curve in the direction sought with a large enough effect in the repeat runs; an effect the other way counts as inactive or inconclusive; also: nearly all actives have a fitted effect of over 50% in size; also: potency is read from the fitted curve at half-maximal effect; as to activity change, negative = inhibition: series mostly up to about 120 µM)
Cytochrome P450 2C9 (Homo sapiens), sequence (P11712 whole entry, looked up): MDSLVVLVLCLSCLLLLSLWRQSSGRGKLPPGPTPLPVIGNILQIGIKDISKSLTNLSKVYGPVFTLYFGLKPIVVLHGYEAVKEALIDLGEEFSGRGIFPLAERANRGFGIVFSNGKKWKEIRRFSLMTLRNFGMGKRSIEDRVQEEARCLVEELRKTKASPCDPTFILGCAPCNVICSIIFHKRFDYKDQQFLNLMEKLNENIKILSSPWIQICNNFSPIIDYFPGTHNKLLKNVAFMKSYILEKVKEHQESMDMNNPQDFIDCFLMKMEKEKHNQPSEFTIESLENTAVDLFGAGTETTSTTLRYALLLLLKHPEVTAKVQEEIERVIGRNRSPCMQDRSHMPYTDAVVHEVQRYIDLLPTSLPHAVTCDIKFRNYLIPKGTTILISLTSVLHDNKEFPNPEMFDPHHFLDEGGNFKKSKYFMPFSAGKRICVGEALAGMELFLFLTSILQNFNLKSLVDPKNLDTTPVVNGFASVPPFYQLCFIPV
Outline: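 CYP2C9 activity was measured with a P450-Glo proluciferin substrate. Enzyme–substrate mix was held with compound for 10 min at room temperature, then NADPH regeneration solution was added for 1 h at 37C. Luciferin product was read as luminescence.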

[10] = target: Cytochrome P450 1A2 (Homo sapiens) (UniProt P05177); test: Cytochrome P450 Family 1 Subfamily A Member 2 (CYP1A2) small molecule antagonists: luciferase reporter qHTS assay (AID 1671199; active = well fitted curve in the direction sought with a large enough effect in the repeat runs; an effect the other way counts as inactive or inconclusive; also: nearly all actives have a fitted effect of over 50% in size; also: potency is read from the fitted curve at half-maximal effect; as to activity change, negative = inhibition: series mostly up to about 120 µM)
Cytochrome P450 1A2 (Homo sapiens), sequence (P05177 whole entry, looked up): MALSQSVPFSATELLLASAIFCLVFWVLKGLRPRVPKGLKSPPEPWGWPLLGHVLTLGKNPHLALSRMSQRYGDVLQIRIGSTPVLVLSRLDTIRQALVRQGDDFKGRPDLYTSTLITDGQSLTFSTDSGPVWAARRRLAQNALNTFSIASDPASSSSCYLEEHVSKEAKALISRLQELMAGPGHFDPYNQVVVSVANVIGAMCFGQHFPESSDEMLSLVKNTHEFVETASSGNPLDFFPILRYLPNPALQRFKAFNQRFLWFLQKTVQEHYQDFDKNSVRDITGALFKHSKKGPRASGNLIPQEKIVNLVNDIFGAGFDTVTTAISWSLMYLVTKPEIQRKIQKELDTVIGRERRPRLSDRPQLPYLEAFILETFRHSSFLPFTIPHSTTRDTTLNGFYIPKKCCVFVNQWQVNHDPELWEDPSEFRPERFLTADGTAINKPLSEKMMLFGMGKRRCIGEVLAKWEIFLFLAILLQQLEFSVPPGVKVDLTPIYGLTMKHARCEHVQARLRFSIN
Outline: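 Signal from luciferin formed by CYP1A2 from a proluciferin substrate is read as luminescence, expressed in relative luminescence units. Compounds sit with enzyme 10 min, NADPH-driven reaction runs 1 h, all at room temperature.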
% is scaled to controls: 0 for no effect and ±100 for the full control effect.

Acetylcholinesterase (Homo sapiens), sequence (P22303 whole entry, looked up): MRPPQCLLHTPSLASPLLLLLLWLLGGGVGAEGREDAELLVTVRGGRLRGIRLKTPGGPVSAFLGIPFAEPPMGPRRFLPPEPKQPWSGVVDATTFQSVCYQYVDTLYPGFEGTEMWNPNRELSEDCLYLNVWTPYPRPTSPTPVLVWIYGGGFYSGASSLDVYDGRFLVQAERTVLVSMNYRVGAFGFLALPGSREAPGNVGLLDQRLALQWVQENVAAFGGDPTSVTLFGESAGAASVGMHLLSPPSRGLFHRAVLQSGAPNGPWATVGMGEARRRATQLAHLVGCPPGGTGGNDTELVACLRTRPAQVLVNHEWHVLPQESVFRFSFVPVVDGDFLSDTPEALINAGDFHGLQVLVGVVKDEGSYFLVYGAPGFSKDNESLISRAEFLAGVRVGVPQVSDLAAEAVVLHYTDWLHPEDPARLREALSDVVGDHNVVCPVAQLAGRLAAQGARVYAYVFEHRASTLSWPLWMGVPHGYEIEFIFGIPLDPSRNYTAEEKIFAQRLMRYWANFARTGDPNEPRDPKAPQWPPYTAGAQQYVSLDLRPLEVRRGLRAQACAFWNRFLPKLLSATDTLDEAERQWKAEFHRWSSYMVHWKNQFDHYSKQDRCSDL

C/C=C/C=O
active: Potency [6] 34 µM
inactive: Potency [1] | Potency [2] | Potency [3] | Potency [4] | Potency [5] | Potency [7] | Potency [8]

C=C(C#N)CCC#N
inactive: Potency [1] | Potency [2] | Potency [3] | Potency [4] | Potency [5] | Potency [6] | Potency [7] | Potency [8]

COC(=O)C(Br)CBr (stereo not drawn)
active: Potency [10] 35.6 µM
inactive: Potency [1] | Potency [2] | Potency [3] | Potency [4] | Potency [5] | Potency [9] | Potency [7]

CCCCCCCCCCOC(=O)c1ccccc1C(=O)OCCCCCCCCCC
inactive: Potency [1] | Potency [2] | Potency [3] | Potency [4] | Potency [5] | Potency [6] | Potency [10] | Potency [8]

CC[C@H]1C[C@H]2[C@@H]3CCC4=CC(=O)CC[C@@H]4[C@H]3CC[C@]2(C)[C@H]1O
inactive: Potency [1] | Potency [2] | Potency [3] | Potency [4] | Potency [5] | Potency [10] | Potency [8]

CC/C(=N\OC/C=C/Cl)C1=C(O)CC(C2CCOCC2)CC1=O (stereo not drawn)
active: Potency [6] 70.9 µM | Potency [8] 31.7 µM
inactive: Potency [1] | Potency [2] | Potency [3] | Potency [4] | Potency [5] | Potency [7]

C[C@]12CC[C@H]3[C@@H](CCC4=CC(=O)CC[C@@H]43)[C@@H]1CC[C@@H]2OC(=O)CCC1CCCCC1
inactive: Potency [1] | Potency [2] | Potency [3] | Potency [4] | Potency [5] | Potency [8]
active: Potency [9] 17.4 µM

Cc1cc(=O)[nH]o1
inactive: Potency [1] | Potency [2] | Potency [3] | Potency [4] | Potency [5] | Potency [10] | Potency [7]

O=C(O)C1(c2ccc3c(c2)OC[C@H](Cc2ccc(-c4ccccc4)cc2)[C@H]3O)CCCC1
inactive: Potency [1] | Potency [2] | Potency [3] | Potency [4] | Potency [5] | Potency [10] | Potency [7] | Potency [8]
active: Potency [9] 71 µM

CO[C@@H]1[C@H](OC(=O)NC(=O)CCl)CC[C@]2(CO2)[C@H]1[C@@]1(C)O[C@@H]1CC=C(C)C
active: Potency [6] 21.8 µM | Potency [8] 7.74 µM
inactive: activity, negative = inhibition [1] 2.96% [at 23.6 µM] | activity change, negative = inhibition [2] 0.618% [at 23.6 µM] | activity change, negative = inhibition [3] -0.397% [at 23.8 µM] | activity change, negative = inhibition [4] -0.551% [at 23.6 µM] | activity change, negative = inhibition [5] -6.64% [at 23.6 µM] | activity change, negative = inhibition [7] 7.85% [at 15.8 µM]
